Experimental data reported in PubChem BioAssay (Tox21).
A number with no mark means an inactive call. Activity calls are given as the source filed them. Calls follow the shape of the dose curve; as a rule, active = well fitted curve in the direction sought with a large enough effect in the repeat runs; inconclusive = weak or mixed curves; inactive = flat fitted curve, though single readings scatter.

assay: qHTS assay to test for compound auto fluorescence at 590 nm (red) in HEK293 cell free culture (AID 720683); settings: cell-free medium autofluorescence, Ex540/Em590 red; series mostly up to 91.3 µM
Procedure, shortened: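 Cell-free wells of DMEM with 10% FBS received compound, and intrinsic fluorescence was read at excitation/emission 540/590 nm. Values expressed as equivalence to Rose Bengal sodium.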
% is scaled to controls: 0 for no effect and ±100 for the full control effect.

Row | SMILES | outcome | fluorescence, % of fluorescent control
1 | CN(C)CC[C@@H](c1ccc(Br)cc1)c1ccccn1 | inactive | 
2 | O=C(O)/C=C/c1cnc[nH]1 | inactive | 
3 | Cc1occc1S | inactive | 
4 | CC(C)CCCCCCOC(=O)c1ccc(C(=O)OCCCCCCC(C)C)c(C(=O)OCCCCCCC(C)C)c1 | inactive | 
5 | O=c1[nH]cnc2ccccc12 | inactive | 
6 | CCN(CC)CCOc1ccc2c(c1)C(=O)c1cc(OCCN(CC)CC)ccc1-2 | inactive | 
7 | CC(=O)OCCc1ccccc1 | inactive | 
8 | O=C(O)COC(=O)Cc1ccccc1Nc1c(Cl)cccc1Cl |  | -0.172% [at 18.6 µM]
9 | CCCCCCCCCCCCC(=O)O | inactive | 
10 | Oc1ccc(Cc2ccccc2)cc1 | inactive | 
11 | NC1CCN(c2nc3c(cc2F)c(=O)c(C(=O)O)cn3-c2ccc(F)cc2F)C1 (stereo unspecified) | inactive | 
12 | CC(C)c1ccc2c(C(C)C)cc(C(C)C)c(S(=O)(=O)O)c2c1 | inactive | 
13 | CCN1CCC[C@H]1CNC(=O)c1c(OC)ccc(Br)c1OC | inactive | 
14 | O=CNc1ccccc1 | inactive | 
15 | Cc1cccc(Oc2ccccc2)c1 | inactive | 
16 | O=C(O)[C@@H]1[C@H]2C[C@H]3c4[nH]c5ccccc5c4CCN3C[C@@H]2CC[C@@H]1O |  | 0.0861% [at 18.6 µM]
17 | O=C(O)Cc1cc(I)c(Oc2ccc(O)c(I)c2)c(I)c1 | inactive | 
18 | O=c1c2ccccc2nnn1CCl | inactive | 
19 | O=C(NN1CCCC1)NS(=O)(=O)c1ccc(Cl)cc1 | inactive | 
20 | C[C@@H](C1=C(CCN(C)C)Cc2ccccc21)c1ccccn1 | inactive | 
21 | CC(=O)N(O)CCCCCNC(=O)CCC(=O)N(O)CCCCCNC(=O)CCC(=O)N(O)CCCCCN |  | -0.0386% [at 18.6 µM]
